# Assay results reported in PubChem BioAssay (NCI).
# Compounds without any hit were thinned out: in the full panel of roughly 83,000, 20% have a hit.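 For each line, cells grew in 96-well plates with the test compound present at a single concentration for 48 hours.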 Unmarked numbers belong to inactive results. Active and inactive are the calls of the source. The calls were made as follows: active = growth percent below 10; inactive = the rest.
# Columns and labels:
# Experiment in all cases: NCI-60 one-dose screen, 48 h (100 = growth as untreated, 0 = no growth, -100 = all killed)
# Settings in all cases: 10 µM unless noted
# [1] = system: SK-MEL-2 melanoma
# [2] = system: EKVX NSCLC
# [3] = system: SN12C renal
# [4] = system: UO-31 renal
# [5] = system: ACHN renal
# [6] = system: CAKI-1 renal
# [7] = system: CCRF-CEM leukemia
# [8] = system: MOLT-4 leukemia
# [9] = system: A498 renal
# [10] = system: TK-10 renal
Compound,growth [1],growth [2],growth [3],growth [4],growth [5],growth [6],growth [7],growth [8],growth [9],growth [10]
NS(=O)(=O)c1cc(C2(O)NC(=O)c3ccccc32)ccc1Cl (stereo not given),113%,108%,101%,76.4%,90.7%,93.9%,98.9%,93.6%,,
COc1cc(/C=C2\SC(N3CCCCC3)=NC2=O)ccc1OCCCCCCOc1ccc(/C=C2\SC(N3CCCCC3)=NC2=O)cc1OC,2.01% (active),31.4%,25.3%,33.5%,23.1%,4.5% (active),1.05% (active),7.46% (active),7.57% (active),
OC(c1ccccc1)C(NCc1ccccc1)c1ccccc1 (stereo not given),120%,86%,104%,92%,99.5%,62.8%,97.3%,100%,87.7%,
CSc1nc(Nc2ccc(S(=O)(=O)Nc3ccon3)cc2)c(C#N)c(-c2ccc(Cl)cc2)n1,99.3%,98.5%,108%,86%,90.2%,102%,6.79% (active),-20.8% (active),93.3%,
CC12CCC3C(=CCc4cc(O)ccc43)C1CCC2=O (stereo not given),119%,72.3%,97.5%,76%,93.1%,92.6%,95.5%,85.4%,102%,
CCSc1nc(-c2ccc(F)cc2)c(C#N)c(=O)[nH]1,96.3%,105%,96.2%,125%,97.1%,98.7%,102%,124%,112%,
COc1cc(/C=C2\CN(C)CC3=C2Nc2nc(SC)[nH]c(=O)c2C3c2cc(OC)c(OC)c(OC)c2)cc(OC)c1OC (stereo not given),71.8%,83.7%,24.2%,52.4%,39.2%,14.5%,-0.341% (active),0.96% (active),95.9%,
CCC(C)C1NC(=O)C(CCNCS(=O)(=O)O)NC(=O)C(NC(=O)C(CCNCS(=O)(=O)O)NC(=O)C(NC(=O)C(CCNCS(=O)(=O)O)NC(=O)CCCCC(C)C)C(C)O)CCNC(=O)C(C(C)O)NC(=O)C(CCNCS(=O)(=O)O)NC(=O)C(CCNCS(=O)(=O)O)NC(=O)C(C(C)CC)NC1=O (stereo not given),39.9%,83.7%,63.6%,75%,94.5%,99.4%,20.7%,66.4%,88.8%,
O=C(O)CCC(=O)OC[C@@H](NC(=O)C(Cl)Cl)[C@H](O)c1ccc([N+](=O)[O-])cc1,105%,106%,92.9%,72%,88.1%,89.6%,89.7%,90.7%,117%,
CCOC(=O)CCC(=O)O[C@H]1[C@H](O[C@@H]2[C@@H](C)[C@H](O[C@H]3C[C@@](C)(OC)[C@@H](O)[C@H](C)O3)[C@@H](C)C(=O)O[C@H](CC)[C@@](C)(O)[C@H](O)[C@@H](C)C(=O)[C@H](C)C[C@@]2(C)O)O[C@H](C)C[C@@H]1N(C)C,121%,100%,101%,67.7%,96.4%,93.2%,91.4%,94.2%,120%,
O=C1CSC(c2ccccc2O)N1c1nnc(Cn2ccnc2)o1 (stereo not given),90.3%,81.5%,66.1%,32.9%,53.6%,-37.5% (active),34%,48.6%,99.5%,
Oc1c(Cl)cc(Cl)c(Cl)c1Cc1c(O)c(Cl)cc(Cl)c1Cl,-39.1% (active),-4.03% (active),5.01% (active),-2.22% (active),18.4%,-18.3% (active),5.78% (active),11.1%,-17.3% (active),
C/C=C(/C(=C/C)c1ccc(O)cc1)c1ccc(O)cc1,44.9%,35.7%,42.8%,38.1%,38.4%,42.1%,17.1%,34%,31.4%,
C[C@H]1O[C@@H](O[C@H]2[C@@H](O)C[C@H](O[C@H]3[C@@H](O)C[C@H](O[C@H]4CC[C@]5(C)C6C[C@@H](O)[C@]7(C)[C@@H](C8=CC(=O)OC8)CC[C@]7(O)C6CC[C@@H]5C4)O[C@@H]3C)O[C@@H]2C)C[C@H](O)[C@@H]1O (stereo not given in full),-72.8% (active),-100% (active),-61.7% (active),-82.4% (active),-75.8% (active),-100% (active),-56.6% (active),-33.7% (active),-33% (active),
COc1ccc(/C=C/C(=O)c2cccc(NS(C)(=O)=O)c2)cc1,114%,94.6%,82.8%,48.6%,93.4%,,1.69% (active),40.8%,,92.2%
COc1cnc2c(c1)C(=O)c1c-2n(CCCN2CCC(O)CC2)c(=O)c2cc(F)ccc12,3.49% (active),2.5% (active),9.71% (active),-89.4% (active),-58% (active),,-2.05% (active),-19.2% (active),-87.9% (active),
C#C[C@]1(O)CCC2C3CCc4cc(O)ccc4C3CC[C@@]21C (stereo not given in full),18.5%,31.6%,52.3%,55.7%,60.4%,45.3%,39%,23.4%,49.2%,
CCSc1nc(-c2cccs2)n2nc(-c3ccco3)cc2n1,105%,81.3%,89.7%,79.7%,94.1%,86.3%,88.7%,115%,94.4%,
O=C1/C(=C\c2coc3ccccc3c2=O)c2ccccc2N1c1c(Cl)cccc1Cl,85.7%,33.1%,59.5%,42.6%,54.6%,-7.88% (active),21.1%,19%,12.6%,
N#Cc1c(-c2ccc(F)cc2)n2c(nc1=O)SC(=O)C2=O,92%,91.3%,91.1%,110%,90.3%,86.4%,85.4%,90.5%,70%,
CCSc1nc(-c2ccco2)n2nc(-c3ccco3)cc2n1,129%,76.1%,95.8%,72.4%,88.8%,84.3%,86.7%,118%,91.7%,
Cc1onc(-c2ccccc2Cl)c1C(=O)N[C@@H]1C(=O)N2[C@@H]1SC(C)(C)[C@@H]2C(=O)O,110%,104%,103%,80.4%,104%,96.6%,96.6%,90.5%,114%,
NS(=O)(=O)c1cc2c(cc1Cl)NC=NS2(=O)=O,103%,107%,100%,82.1%,98.9%,96.3%,97.6%,103%,,
CN[C@@H]1C(OC2[C@H](O[C@H]3[C@H](O)[C@@H](O)[C@H](N=C(N)N)[C@@H](O)[C@@H]3N=C(N)N)OC(C)[C@]2(O)CO)OC(CO)C(O)C1O (stereo not given in full),112%,113%,108%,102%,114%,107%,101%,92.7%,109%,
COc1cccc2c1C(=O)c1c(O)c3c(c(O)c1C2=O)C[C@@](O)(C(C)=O)C[C@@H]3O[C@H]1C[C@H](N)[C@H](O)[C@H](C)O1,-82% (active),-25% (active),4.49% (active),-64.7% (active),-23.1% (active),-29.4% (active),-25.1% (active),-17.8% (active),-72.7% (active),
CC(C)CC1NC(=O)C(CCCN)NC(=O)C(C(C)C)NC(=O)C2CCCN2C(=O)C(Cc2ccccc2)NC(=O)C(CC(C)C)NC(=O)C(CCCN)NC(=O)C(C(C)C)NC(=O)C2CCCN2C(=O)C(Cc2ccccc2)NC1=O (stereo not given),-94% (active),-87.3% (active),-82.2% (active),-20% (active),-19.8% (active),-14.8% (active),-59.3% (active),-51.3% (active),,
C[N+]1(C)C2CC[C@@H]1CC(OC(=O)C(O)c1ccccc1)C2 (stereo not given in full),150%,99.4%,87.3%,85.3%,106%,84.1%,93.1%,126%,109%,
CC(C)Sc1nc(-c2ccc(Br)cc2)c(C#N)c(N2CCCCC2)n1,108%,93.3%,94.3%,95.3%,101%,95.9%,95.2%,110%,83.8%,
CN1CCN(c2nc3scc(-c4ccccc4)c3c(=O)[nH]2)CC1,104%,90.3%,100%,81.4%,107%,,103%,95.5%,91%,
